# PubChem BioAssay
# Assay: probe aDKK1 binding to arrayed compounds – biochemical, biotinylated probe, 635/667 nm fluorescence, primary screen (AID 1099);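 further: score merges 667nm spot fluorescence with signal to noise across triplicate slides; reference of the scale not given here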
# Details: small-molecule microarray, higher = more signal
row,SMILES,composite z-score
1,COc1cc(NN2C(C(O)c3ccc(I)cc3)C=CC3C(=O)N(c4ccccc4)C(=O)C32)cc(OC)c1OC (stereo unspecified),0.763
2,CN(C)CCCC[C@@H]1NC(=O)[C@@H]2C[C@H](C(=O)O)[C@H](c3cccc(OCCO)c3)N2C1=O,-0.336
3,CN1C(=O)C2C=CC(C(O)c3cc(C(F)(F)F)cc(C(F)(F)F)c3)N(Nc3ccccc3)C2C1=O (stereo unspecified),-0.224
4,C=C(/C(=C/C[C@H](OC(=O)c1ccncc1)c1ccccc1OCCO)c1cnc2ccccc2c1)C(C)C,-0.117
5,COC(=O)[C@@]1(Cc2ccccc2CN=[N+]=[N-])N=C(c2ccc(OCCCO)cc2)O[C@H]1c1ccccc1,0.789
6,C=CCC(OC(C)=O)[C@@H]1[C@@H](N(Cc2cccc3ccccc23)C(=O)c2ccc(-c3ccccc3)cc2)c2cc(OCCCO)ccc2N1C(=O)c1ccc(-c2ccccc2)cc1 (stereo partly specified),0.508
7,COC(=O)[C@@]1(Cc2ccc(F)cc2)[C@H]2c3cc(C(=O)N(C)C)n(Cc4c(CO)[nH]cc(C)c4=O)c3C[C@H]2CN1C(=O)c1ccccc1,0.617
8,CN(C)C(=O)[C@]1(CCS(=O)(=O)c2ccccc2)N=C(c2ccc(OCCCO)cc2)O[C@@H]1c1ccccc1,0.483
9,CC(C)OC(=O)CC(=O)CC(O)c1ccc([N+](=O)[O-])cc1 (stereo unspecified),0.749
10,CCN(CC)c1ccc(N2CC=CC34O[C@@H]5/C=C\CCC(C)OC(=O)C5[C@H]3C(=O)N(C(C)CO)[C@@H]4C2=O)cc1 (stereo partly specified),-0.47
11,Cc1ccc(C(C)CC(O)C2C=CC3C(=O)N(c4ccccc4)C(=O)C3N2Nc2ccc(C#N)cc2)o1 (stereo unspecified),0.846
12,Cc1ccc(F)cc1S(=O)(=O)N[C@@H]1CCN(Cc2cccc3[nH]ccc23)C1,-0.374
13,O=C1C2C=CC(C(O)c3ccco3)N(Nc3ccccc3)C2C(=O)N1c1ccccc1 (stereo unspecified),0.144
14,CCOC(=O)C1=CCC(c2ccco2)N(S(=O)(=O)c2ccc(C)cc2)C1 (stereo unspecified),0.363
15,O=C(NCCN1CCOCC1)[C@@H]1c2ccccc2C(=O)N(Cc2ccccc2)[C@H]1c1ccc(CO)cc1,-0.117
16,CCOC(=O)C1=C[C@@H](c2ccccc2)N(S(=O)(=O)c2ccc(C)cc2)[C@H]1c1ccccc1,0.0612
17,COCCOC(=O)N1C(=O)[C@@]2(c3cc(C#Cc4ccc(OC)cc4)ccc31)[C@H](c1ccc(OCCO)cc1)N1[C@H](c3ccccc3)[C@H](c3ccccc3)OC(=O)[C@H]1[C@@H]2C(=O)Nc1nc2ccccc2s1,0.636
18,[N-]=[N+]=Nc1ccccc1C[C@]1(C(=O)O)N=C(c2ccc(OCCCO)cc2)O[C@H]1c1ccccc1N=[N+]=[N-],1.06

row,SMILES,composite z-score
1,CC=CC(O)C1C=CC2C(=O)NC(=O)C2N1Nc1ccccn1 (stereo unspecified),-0.0419
2,CCOC(=O)C1=C[C@@H](C(C)(C)C)N(S(=O)(=O)c2ccc(C)cc2)[C@H]1c1ccccc1,1.44
3,COC(=O)[C@@]1(Cc2ccc(F)cc2)[C@H]2c3cc(C(=O)N4CCCC4)n(CC4CC4)c3C[C@H]2CN1C(=O)c1ccccc1,1.15
4,CO[C@H]1O[C@H](CO)[C@@H](OC(=O)Nc2ccc(C#N)cc2)[C@@H]2OC(=O)[C@H](Cc3cccc(Br)c3)C/C=C/C[C@@H](Cc3cccc(Br)c3)C(=O)O[C@@H]12,0.617
5,COC(=O)[C@@]1(Cc2ccccc2)[C@H]2c3cc(C(=O)N(C)C)n(CCn4cc([N+](=O)[O-])nc4C)c3C[C@H]2CN1C(=O)c1ccccc1,-0.262
6,Cc1ccc(N2C(=O)c3ccccc3[C@](C)(C(=O)NCc3ccccc3)[C@@H]2c2ccc(CO)cc2)nc1,0.499
7,COC(=O)[C@@]1(Cc2ccc(F)cc2)[C@H]2c3cc(C(=O)N4CCCC4)n(C)c3C[C@H]2CN1C(=O)c1ccccc1,0.874
8,CC(C)C(=C=CC[C@@H](O)c1cccc(OCCO)c1)C[C@@H](O)c1ccccn1,-0.261
9,O=C(O)[C@H]1C[C@H]2C(=O)N[C@@H](Cc3ccccc3)C(=O)N2[C@H]1c1cccc(OCCO)c1,0.507
10,COc1ccc([Si](C)(C)[C@@H]2[C@@H](CC(=O)N3Cc4ccccc4C[C@H]3CO)O[C@]3(C(=O)N(Cc4ccc(N5CCC5=O)cc4)c4ccccc43)[C@H]2C)cc1,-0.259
11,Cc1ccc([C@H]2C(C(=O)O)=C[C@@H](C(C)(C)C)N2S(=O)(=O)c2ccc(C)cc2)cc1,1.05
12,CN1C(=O)[C@@]2(Cc3ccccc3)N=C(c3ccc(OCCCO)cc3)O[C@H]2c2ccccc21,0.428
13,COCCCNC(=O)[C@@]1(Sc2ccc(C)cc2)CC(=O)N(C(C)C)[C@@H]1c1ccc(CO)cc1I,-0.0358
14,CC(C)C(=C=CC[C@@H](O)c1cccc(OCCO)c1)C[C@@H](O)COCc1ccccc1,-0.119
15,COC(=O)[C@@]1(Cc2ccccc2)[C@H]2c3cc(C(=O)N4CCCC4)n(CCSCCO)c3C[C@H]2CN1C(=O)c1ccccc1,1.25
16,CCOC(=O)C1=C[C@@H](C(C)(C)C)N(S(=O)(=O)c2ccc(C)cc2)[C@H]1c1cccc(Cl)c1,0.821
17,C=C[C@H](C)[C@H](OC(=O)Nc1ccc(OC)cc1)c1ccc(OCCO)cc1,-0.115
18,C[C@]1(C(=O)O)c2ccccc2C(=O)N(Cc2ccc(OC(F)(F)F)cc2)[C@H]1c1ccc(CO)cc1,0.702
